From PubChem BioAssay (NCI)
This is part of a sample that, as a whole, favours compounds with a hit. Of some 79,000 tested, about 15% had one in any assay. Activity calls are given as the source filed them. No stated cut-off is given here; in the data, active means growth inhibition above about 70%; inactive means the rest.

What was measured:
[1] = NCI Yeast Anticancer Drug Screen. Data for the wt1 strain (AID 149);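 further: 0% = growth of vehicle-treated wt1 cultures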; settings: S. cerevisiae wt1 strain (SPY 50644) growth inhibition, stronger effect = higher value
Outline: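 wt1 yeast, compound-treated; % growth inhibition vs vehicle control.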

[2] = NCI Yeast Anticancer Drug Screen. Data for the rad50EPP+ strain (AID 151);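 further: 0% = growth of vehicle-treated control cultures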; settings: S. cerevisiae rad50 mutant strain, stronger effect = higher value
Outline: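 Read-out is yeast growth inhibition relative to vehicle; cells used were the rad50EPP+ strain.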

[3] = NCI Yeast Anticancer Drug Screen. Data for the mgt1 strain (AID 153); settings: S. cerevisiae mgt1 mutant growth inhibition, stronger effect = higher value
Outline: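 Measured: inhibition of mgt1 yeast growth by compound, normalized to vehicle-treated cultures.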

[4] = NCI Yeast Anticancer Drug Screen. Data for the rad50 strain (AID 155);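 further: 0% = growth of vehicle-only cultures of the same strain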; settings: S. cerevisiae rad50 strain growth inhibition, stronger effect = higher value
Outline: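 Genetically altered yeast (DNA repair pathway); compound treatment; growth inhibition vs vehicle ctrl.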

[5] = NCI Yeast Anticancer Drug Screen. Data for the mec2-1 strain (AID 157); settings: S. cerevisiae mec2-1 strain, stronger effect = higher value
Outline: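 Using mec2-1 yeast: add compound, measure growth, express inhibition versus vehicle-treated cultures.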

[6] = NCI Yeast Anticancer Drug Screen. Data for the rad14 strain (AID 159);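 further: 0% = growth of vehicle-treated control cultures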; settings: S. cerevisiae rad14 strain growth inhibition, stronger effect = higher value
Outline: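 Test compounds were applied to a repair-deficient yeast strain. Its growth was then compared with that of cultures given vehicle alone, and inhibition was expressed relative to those controls.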

[7] = NCI Yeast Anticancer Drug Screen. Data for the sgs1 mgt1 strain (AID 161);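 further: 0% = growth of cultures given vehicle only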; settings: S. cerevisiae sgs1 mgt1 strain, stronger effect = higher value
Outline: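 Percent growth inhibition was derived by comparing compound-exposed mutant yeast with vehicle-exposed cultures. The strain carries alterations in DNA damage repair.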

[8] = NCI Yeast Anticancer Drug Screen. Data for the CLN2oe strain (AID 163);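 further: 0% = growth of vehicle-only control cultures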; settings: S. cerevisiae CLN2oe strain, stronger effect = higher value
Outline: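 Whole-cell yeast growth assay. A strain engineered for altered cell-cycle control received compound, and inhibition relative to vehicle-treated cultures was recorded.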

[9] = NCI Yeast Anticancer Drug Screen. Data for the cln2 rad14 strain (AID 165);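 further: 0% = growth equal to vehicle treated cultures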; settings: S. cerevisiae cln2 rad14 strain, stronger effect = higher value
Outline: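 Yeast strain cln2 rad14, bearing defects in cell cycle control and DNA repair, serves as the test system; values reflect growth inhibition compared with vehicle.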

[10] = NCI Yeast Anticancer Drug Screen. Data for the bub3 strain (AID 167); settings: S. cerevisiae bub3 mutant strain, stronger effect = higher value
Outline: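 Yeast carrying a defined mutation is treated with each compound, and growth is compared with that of vehicle-exposed cells to give inhibition.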

[11] = NCI Yeast Anticancer Drug Screen. Data for the wt2 strain (AID 169);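 further: 0% = growth of vehicle-treated yeast cultures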; settings: S. cerevisiae wt2 strain growth inhibition, stronger effect = higher value
Outline: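 Treated yeast vs. vehicle-treated yeast: growth inhibition determined.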

[12] = NCI Yeast Anticancer Drug Screen. Data for the mlh1 strain (AID 171);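 further: 0% = growth of vehicle-treated control cultures of the same strain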; settings: S. cerevisiae mlh1 strain growth inhibition, stronger effect = higher value
Outline: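 A yeast strain with a defined genetic lesion serves as the test organism. Cultures receive compound or vehicle, and growth is measured.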

[13] = NCI Yeast Anticancer Drug Screen. Data for the sgs1 strain (AID 173);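 further: 0% = growth of vehicle-only control cultures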; settings: S. cerevisiae sgs1 mutant, stronger effect = higher value
Outline: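 A genetically defined yeast mutant is incubated with the test compound, and its growth is compared to that of the same strain given vehicle.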

[14] = NCI Yeast Anticancer Drug Screen. Data for the mlh1 rad18 strain (AID 175); settings: S. cerevisiae mlh1 rad18 strain growth inhibition, stronger effect = higher value
Outline: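 Steps: expose repair-defective yeast to compound; measure growth; express inhibition against vehicle-treated controls.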

[15] = NCI Yeast Anticancer Drug Screen. Data for the rad18 strain (AID 177); settings: S. cerevisiae rad18 mutant growth inhibition, stronger effect = higher value
Outline: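 Measured value is growth inhibition of a yeast strain bearing a DNA repair alteration, referenced to vehicle-treated cells.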

[16] = at 5.0 µM (retest, dose inferred, filed as 0.5)
[17] = at 50.0 µM (retest, dose inferred, filed as 5.0)

Measured: growth inhibition

COc1ccc(C(=O)NCCN(C)C)c2nc3ccccc3cc12
inactive: [1]; at 1.2 µM -11% | [1]; at 3.7 µM 21% | [1]; at 11.0 µM -2% | [1]; at 33.0 µM -6% | [1]; at 100.0 µM 39% | [2]; at 1.2 µM 13% | [2]; at 3.7 µM 46% | [2]; at 11.0 µM 63% | [3]; at 1.2 µM 7% | [3]; at 3.7 µM 19% | [3]; at 11.0 µM 14% | [3]; at 33.0 µM 17% | [3]; at 100.0 µM 67% | [4]; at 1.2 µM 45% | [5]; at 1.2 µM 18% | [5]; at 3.7 µM 17% | [5]; [16] 14% | [5]; at 11.0 µM 18% | [5]; at 33.0 µM 30% | [5]; [17] 59% | [6]; at 1.2 µM 7% | [6]; at 3.7 µM 3% | [6]; at 11.0 µM -9% | [6]; at 33.0 µM 10% | [6]; at 100.0 µM 57% | [7]; [16] 18% | [7]; [17] 39% | [7]; at 50.0 µM 30.6% | [8]; at 1.2 µM 29% | [8]; at 3.7 µM 26% | [8]; at 11.0 µM 29% | [8]; at 33.0 µM 41% | [9]; [16] 17% | [9]; [17] 25% | [9]; at 50.0 µM 10.7% | [10]; at 1.2 µM 12% | [10]; at 3.7 µM 11% | [10]; [16] 22% | [10]; at 11.0 µM 9% | [10]; at 33.0 µM 9% | [10]; [17] 36% | [10]; at 50.0 µM -31.9% | [10]; at 100.0 µM 41% | [11]; at 1.2 µM -16% | [11]; at 3.7 µM -8% | [11]; at 11.0 µM -15% | [11]; at 33.0 µM -8% | [12]; at 1.2 µM 26% | [12]; at 3.7 µM 23% | [12]; at 11.0 µM 18% | [12]; at 33.0 µM 29% | [13]; at 1.2 µM 15% | [13]; at 3.7 µM 16% | [13]; at 11.0 µM 10% | [13]; at 33.0 µM 10% | [13]; at 100.0 µM 62% | [14]; [16] 19% | [14]; [17] 64% | [14]; at 50.0 µM 19.6% | [15]; at 1.2 µM 19% | [15]; at 3.7 µM 17% | [15]; at 11.0 µM 11% | [15]; at 33.0 µM -5% | [15]; at 100.0 µM 66%
active: [2]; at 33.0 µM 90% | [2]; at 100.0 µM 96% | [4]; at 3.7 µM 77% | [4]; [16] 73% | [4]; at 11.0 µM 93% | [4]; at 33.0 µM 95% | [4]; [17] 95% | [4]; at 50.0 µM 82.5% | [4]; at 100.0 µM 94% | [5]; at 50.0 µM 71.2% | [5]; at 100.0 µM 80% | [8]; at 100.0 µM 73% | [11]; at 100.0 µM 90% | [12]; at 100.0 µM 75%

Nc1ccc2cc(Br)c3ccccc3c2c1
active: [1]; at 100.0 µM 75% | [4]; at 50.0 µM 86.2% | [5]; at 50.0 µM 73.7% | [7]; at 50.0 µM 88.5% | [10]; at 50.0 µM 71.5% | [11]; at 100.0 µM 80% | [14]; at 50.0 µM 90.3%
inactive: [1]; at 1.2 µM 0% | [1]; at 3.7 µM 1% | [1]; at 11.0 µM -2% | [1]; at 33.0 µM -2% | [2]; at 1.2 µM 3% | [2]; at 3.7 µM 5% | [2]; at 11.0 µM 22% | [2]; at 33.0 µM 39% | [2]; at 100.0 µM 26% | [3]; at 1.2 µM -1% | [3]; at 3.7 µM -3% | [3]; at 11.0 µM -1% | [3]; at 33.0 µM -1% | [3]; at 100.0 µM -3% | [4]; at 1.2 µM 0% | [4]; at 3.7 µM 1% | [4]; [16] 5% | [4]; at 11.0 µM 1% | [4]; at 33.0 µM 16% | [4]; [17] 41% | [4]; at 100.0 µM 20% | [5]; at 1.2 µM -3% | [5]; at 3.7 µM -1% | [5]; [16] -18% | [5]; at 11.0 µM 0% | [5]; at 33.0 µM 3% | [5]; [17] 6% | [5]; at 100.0 µM 6% | [6]; at 1.2 µM -1% | [6]; at 3.7 µM 0% | [6]; at 11.0 µM 4% | [6]; at 33.0 µM 8% | [6]; at 100.0 µM 21% | [7]; [16] 13% | [7]; [17] 50% | [8]; at 1.2 µM -2% | [8]; at 3.7 µM -19% | [8]; at 11.0 µM -1% | [8]; at 33.0 µM -4% | [8]; at 100.0 µM -16% | [9]; [16] 15% | [9]; [17] 18% | [9]; at 50.0 µM 40.1% | [10]; at 1.2 µM 0% | [10]; at 3.7 µM 2% | [10]; [16] 10% | [10]; at 11.0 µM 2% | [10]; at 33.0 µM -1% | [10]; [17] 31% | [10]; at 100.0 µM -6% | [11]; at 1.2 µM -1% | [11]; at 3.7 µM 0% | [11]; at 11.0 µM -3% | [11]; at 33.0 µM 2% | [12]; at 1.2 µM -1% | [12]; at 3.7 µM -1% | [12]; at 11.0 µM -1% | [12]; at 33.0 µM 1% | [12]; at 100.0 µM 2% | [13]; at 1.2 µM -2% | [13]; at 3.7 µM -2% | [13]; at 11.0 µM -1% | [13]; at 33.0 µM 4% | [13]; at 100.0 µM 9% | [14]; [16] 28% | [14]; [17] 65% | [15]; at 1.2 µM -3% | [15]; at 3.7 µM -2% | [15]; at 11.0 µM -4% | [15]; at 33.0 µM -1% | [15]; at 100.0 µM -5%
